LMNA splice mod = qHTS Assay for Modulators of Lamin A Splicing; HeLa LMNA splicing GFP/RFP minigene ratio, 48 h; Potency, µM (series often up to 46.1 µM), without a hit: at the top dose ratio change, negative = inhibition, most hits filed as inhibitors; 200,000 compounds, 0.01% hits; AID 1487, 2009; active means well fitted inhibition curve with a large enough effect in the signal ratio, with a control signal flat, not every such curve was filed as active; inconclusive means small, poorly fitted or top-dose-only effect, or effect the other way, or a change in a side signal; the % refers to the signal ratio
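S3 HeLa stable clones carrying a lamin A-EGFP splicing minigene plus DsRed2 were seeded at 600 cells/well in Opti-MEM with 2% FBS, pin-dosed and incubated 48 h at 37°C. Acumen cytometry (488 nm) gave the GFP/RFP total-intensity ratio.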
IMPase Li inh = qHTS Assay for Identifying the Cell-Membrane Permeable IMPase Inhibitors: Potentiation with Lithium | CHO-M1 cells, IP1 TR-FRET (IP-One), carbachol + lithium | Potency, µM (series often up to 59.4 µM), without a hit: at the top dose activity, negative = IMPase inhibition, usual class: inhibitors | 210,000 compounds, 0.35% hits;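 further: IP1 builds up when IMPase is blocked and the TR-FRET signal falls; plate controls were basal vehicle for no effect and high inhibitor control for full effect; nearly all actives have a fitted effect of over 50% in size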
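Readout is a homogeneous TR-FRET IP1 immunoassay (Ex 320, Em 665 and 620), where raised cytosolic IP1 lowers signal. Cells were CHO-M1 treated 30 min at 37C with test compounds plus a little lithium; AC50 values came from Hill-equation fitting.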
Luc counter = Counterscreen for Luciferase (Kinase-Glo TM) Inhibition; Luciferin 4-monooxygenase (Photuris pensylvanica), Q27757; Kinase-Glo luciferase, ATP luminescence, 8 min; Potency, µM (series often up to 38.3 µM), inactives show at the highest dose activity change, negative = inhibition, most hits filed as inhibitors; 200,000 compounds, 0.28% hits; further: nearly all actives have a fitted effect of over 60% in size
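Inhibition of Kinase-Glo luciferase light generation was assessed at 10 uM ATP in pH 7.2 imidazole buffer, with luminescence measured after eight minutes at ambient temperature.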
HPGD inh = qHTS Assay for Inhibitors of HPGD (15-Hydroxyprostaglandin Dehydrogenase) | 15-hydroxyprostaglandin dehydrogenase [NAD(+)] (Homo sapiens), P15428 | 150,000 compounds, 4.3% hits | AID 894, 2007 | Potency, µM, for the others: at the highest dose activity change, negative = inhibition, actives largely listed as inhibitors | purified HPGD, NADH fluorescence kinetic, PGE2 substrate; active means well fitted inhibition curve with a large enough effect, not every such curve was filed as active; inconclusive means small, poorly fitted or top-dose-only effect, or another doubt; inactive means no such curve, though single readings can be large or run the other way
Target sequence (P15428 whole entry, looked up): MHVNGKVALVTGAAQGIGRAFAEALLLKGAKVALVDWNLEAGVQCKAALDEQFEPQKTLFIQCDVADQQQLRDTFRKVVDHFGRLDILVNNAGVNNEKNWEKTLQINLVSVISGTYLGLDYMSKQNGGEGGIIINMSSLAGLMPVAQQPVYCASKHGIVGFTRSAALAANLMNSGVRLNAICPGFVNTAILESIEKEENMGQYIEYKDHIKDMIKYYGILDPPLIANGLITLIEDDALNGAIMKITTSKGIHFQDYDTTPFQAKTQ
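20 nM HPGD preincubated 15 min at room temperature with compound in 50 mM Tris-HCl pH 8, 0.01% Tween 20. Started with 1 mM NAD+ and 30 uM prostaglandin E2; NADH fluorescence (360/450 nm) read 5 times over 30-s intervals, last minus first.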
ALDH1A1 block = qHTS Assay for Inhibitors of Aldehyde Dehydrogenase 1 (ALDH1A1) | Aldehyde dehydrogenase 1A1 (Homo sapiens), P00352 | Purified ALDH1A1, NADH fluorescence, propionaldehyde substrate | Potency, µM (series often up to 75.3 µM), without a hit: at the top dose activity, negative = inhibition, usual class: inhibitors | 220,000 compounds, 7.3% hits | AID 1030, 2008; active means well fitted inhibition curve with a large enough effect, not every such curve was filed as active; inconclusive means small, poorly fitted or top-dose-only effect, or another doubt; inactive means no such curve, though single readings can be large or run the other way;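 further: plate controls were no enzyme wells and a reference inhibitor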
Target sequence (P00352 whole entry, looked up): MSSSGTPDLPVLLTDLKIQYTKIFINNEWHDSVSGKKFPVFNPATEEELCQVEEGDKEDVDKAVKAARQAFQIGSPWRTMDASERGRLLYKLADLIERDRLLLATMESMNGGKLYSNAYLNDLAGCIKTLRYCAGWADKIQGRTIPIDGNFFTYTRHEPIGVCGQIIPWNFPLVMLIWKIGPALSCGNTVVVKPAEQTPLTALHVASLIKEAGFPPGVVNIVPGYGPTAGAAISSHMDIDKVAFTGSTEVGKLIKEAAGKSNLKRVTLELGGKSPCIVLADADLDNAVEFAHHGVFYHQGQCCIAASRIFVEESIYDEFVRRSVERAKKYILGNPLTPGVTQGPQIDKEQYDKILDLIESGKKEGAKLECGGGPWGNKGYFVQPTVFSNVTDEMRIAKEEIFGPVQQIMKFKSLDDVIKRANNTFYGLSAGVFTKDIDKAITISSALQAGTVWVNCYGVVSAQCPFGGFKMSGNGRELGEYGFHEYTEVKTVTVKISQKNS
Active calls of the source: *; u = inconclusive; x = not tested or not shown; [ ] = dose if it differs, or a comment. A selection: hits, their analogues and other compounds. The true share with any hit is near 9%. Unless noted, the call rests on the fitted dose curve; in most records, active means well fitted curve in the direction sought with a large enough effect; inconclusive means small, poorly fitted or top-dose-only effect, or another doubt; inactive means no such curve, though single readings can be large; an effect the other way counts as inactive or inconclusive. Unless noted, on the % scale 0 is the no-effect control and ±100 the full control effect; potency means the concentration at half of the fitted maximal effect.

SMILES	LMNA splice mod	IMPase Li inh	Luc counter	HPGD inh	ALDH1A1 block
O=C(Nc1ccc(S(=O)(=O)NCCc2ccccc2)cc1)c1ccco1	u	52%[38.3 µM]	0%	-24%	u
CC(=O)Nc1ccc(/C(C)=N/NC(=O)c2ccc(F)cc2)cc1	2%	-3%	5%	-8%	1%
CC(=O)OC[C@@H]1O[C@@H](O/N=C2/C[C@@H](O)[C@@H](O)[C@@H]3[C@@H]4C(=O)N([C@@H](C)c5ccccc5)C(=O)[C@H]4CC[C@@H]23)[C@H](OC(C)=O)[C@H](OC(C)=O)[C@@H]1OC(C)=O	x	x	x	x	4%[13.5 µM]
O=C(Nc1ccc(S(=O)(=O)NC2=NCCCCC2)cc1)c1ccco1	x	3%	2%	x	-1%
C=CCSC1=N/C(=C\c2ccc3c(c2)OCO3)C(=O)S1	1%	10%[38.3 µM]	1%	-14%	-9%
Cc1cccc(NC(=O)CN2C(=O)N/C(=C/c3ccc(C)o3)C2=O)c1	-14%	-5%	2%	-24%	10µM*
CC(C)(C)NC(=O)C(=O)NNC(=O)c1cccc([N+](=O)[O-])c1	2%[46 µM]	-3%	-1%	x	5%
N#Cc1cccc(N=c2ssnc2Cl)c1	u	-5%	-7%	x	1.3µM*
COc1cccc(CNC(=O)CCC2CCCN(C(=O)c3ccc(OC)o3)C2)c1 (stereo not drawn)	x	4%	-19%	x	7.9µM*
CCCCOC(=O)CSc1nc(N)c(C#N)c(-c2ccc(OCC)cc2)c1C#N	6%	u	-1%	-17%	20µM*
Cc1ccc(NCc2nnc(SCC(=O)Nc3cccc(O)c3)n2CC2CCCO2)c(C)c1 (stereo not drawn)	7%	7%[38.3 µM]	-1%	-8%	4µM*
Cc1ccc(-c2nnn(CC(=O)Nc3ccccc3-c3ccccc3)n2)c(-n2cnnn2)c1	-3%	12%[38.3 µM]	1%	-8%	25µM*
O=C(CCSc1ccc(Br)cc1)Nc1cccnc1	x	-4%	-1%	x	4%
O=c1cc(Cl)c(-c2ccccc2)n[nH]1	-28%	21%[38.3 µM]	-3%	28µM*	0%
COc1ccc(-n2[nH]c(C)cc2=O)cc1	u	-5%[38.3 µM]	-3%	-1%	3.2µM*
CC[C@@]1([N+](=O)[O-])C[C@H]2C=C[C@@H]1C2	x	5%	-3%[7.66 µM]	-10%	10%[13.5 µM]
Nc1nc(SC/C=C\c2ccccc2)c2[nH]cnc2n1	x	13%	-6%[7.66 µM]	-8%	11%[13.5 µM]
CCc1nc(N[C@H](C(=O)O)C(C)C)c2oc3ccccc3c2n1	x	x	x	x	0.79µM*
COc1cc(/C=N/NS(=O)(=O)c2ccc(C)c([N+](=O)[O-])c2)ccc1O	-4%[46 µM]	8%	5%	x	13µM*
C/C(=C\C(=O)c1cccnc1)Nc1ccc(O)cc1	18%	4%[38.3 µM]	-3%	16µM*	u
O=C(Cc1ccccc1)Nc1cccc(N2CCCC2)c1	-13%	59%[38.3 µM]	5%	u	14µM*
C=CCN1c2ccccc2[C@]23C[C@@H](C(=O)OC)N(S(=O)(=O)c4ccc(C(F)(F)F)cc4)C2=NC(C(=O)OC)=C(C(=O)OC)[C@H]13	-22%[9.22 µM]	-7%	-4%[7.66 µM]	-4%	-5%[13.5 µM]
O=C(CCc1ccc(S(=O)(=O)NCc2ccccc2)cc1)NCc1ccco1	u	-9%	-3%	-15%	u
COc1ccc(CCNc2ccc(C(=O)O)cc2[N+](=O)[O-])cc1OC	1%[9.22 µM]	-1%	-3%	x	-1%
COc1ccc(C(C)=O)cc1COc1ccc([N+](=O)[O-])c(C)c1	x	21%	1%	x	u
SMILES	LMNA splice mod	IMPase Li inh	Luc counter	HPGD inh	ALDH1A1 block
CCS(=O)(=O)c1ccc(NC(=O)c2ccccc2Cl)c(O)c1	2%	-8%	7%	-20%	16µM*
C=C1C2=CC(=O)OC(c3ccoc3)[C@]2(C)CCC1[C@]1(C)C=CC(=O)C(C)(C)C1CC(=O)OC (stereo partly drawn)	x	12%	-6%	-4%	u
CC(=O)Nc1ccc(S(=O)(=O)N(CCCN2CCOCC2)Cc2cccs2)cc1	x	-10%	4%	x	u
O=C1C2C3CCCC3=C3CCCC3C2C(=O)N1c1ccccc1 (stereo not drawn)	-5%	18%[38.3 µM]	0%	-8%	25µM*
CCOC(=O)COc1c(Br)cc(/C=C2\SC(=O)N(CC(=O)N3CCCC3)C2=O)cc1OC	-11%	15%[38.3 µM]	-2%	-11%	22µM*
Cc1ccc(NC(=O)CCC(=O)NNC(=S)Nc2ccccc2)c(C)c1	u	1%	-1%	x	8.9µM*
COC(=O)c1sc(NC(=O)c2cccc([N+](=O)[O-])c2)c(C(N)=O)c1C	u	-3%	0%	28µM*	10µM*
O=C(O)C1CCCN1S(=O)(=O)c1cccc2nsnc12 (stereo not drawn)	4%[46 µM]	3%	0%	x	4%
COc1ccc(Oc2ncc3nc(-c4cn(C)c5ccccc45)c(=O)n(C4CC4)c3n2)cc1	u	4%	x	x	7%
Cn1c(=O)c(C(=O)CCl)c(N)n(Cc2ccccc2)c1=O	u	-1%	2%	-7%	7.1µM*
COC(=O)c1ccccc1NC(=O)CSc1nc(N)cc(N)n1	9%	-3%[38.3 µM]	2%	-16%	25µM*
Cc1ccc(S(=O)(=O)/N=C2/C=C(Sc3ncn[nH]3)C(=O)c3ccccc32)c(C)c1	u	30%	-4%	1.4µM*	13µM*
CN(C)CCNC(=O)c1sc2cccc(F)c2c1Cl	u	-3%	0%	x	14µM*
Cc1[nH][nH]c(=O)c1C(c1c(C)[nH][nH]c1=O)c1cn(Cc2cccc3ccccc23)c2ccccc12	1%	11%[38.3 µM]	-3%	-10%	0.32µM*
CCN(CC)C(=O)Cn1cnc2sc(C(=O)N3CCN(c4ccc(F)cc4)CC3)c(C)c2c1=O	x	-1%	-3%	x	5%
CN/N=C(\Cc1nc2ccccc2[nH]1)c1ccc([N+](=O)[O-])cc1	x	6%	-4%	x	20µM*
COc1ccc(C2CC(=O)N(C)c3ccccc3S2)cc1 (stereo not drawn)	x	8%	1%	x	1%
CCc1ccc(C(=O)COC(=O)c2cccs2)cc1	0%	31%[38.3 µM]	u	u	u
N[C@@H](CSC(=O)c1ccccc1)C(=O)O	x	-8%	0%[7.66 µM]	-3%	u
O=C1CCCc2c1cc(C(=O)Nc1ccc(Br)cn1)c(=O)n2-c1ccccc1	5%	20%[38.3 µM]	2%	35µM*	u
